PubChem BioAssay
The source made the active and inactive calls. Unless noted, the rule behind the calls is not given here.

Experiments:
[1] = tested on: XIP peptide (Xip251-270) binding; assay: XIP fragment 251-270 binding compounds – biochemical, small-molecule microarray, fluorescence 635/667 nm, 0.1 µg/mL protein, primary screen (AID 1182); conditions: fluorescent protein binding, 635 nm, higher = more signal, called active from +8 up or from −8 down
XIP peptide (Xip251-270) = assay: compounds binding XIP fragment 251-270 – biochemical, small-molecule microarray, fluorescence 635/667 nm, 0.5 µg/mL protein, primary screen (AID 1183); conditions: fluorescence 635 nm, higher = more signal
[2] = blood-stage malaria parasite viability loss – strain 3D7, DAPI fluorescence, 100 nL, primary screen (AID 1184);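 note: parasites grown inside human red blood cells in medium with human serum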; conditions: P. falciparum 3D7 growth, 3 d, higher = more signal
[3] = target: Homeobox protein Hox-A13 (Mus musculus) (UniProt Q62424); assay: disruptors of Hoxa13 oligonucleotide interaction – biochemical, fluorescence polarization, labeled oligonucleotide, primary screen (AID 1185); conditions: Hoxa13:DNA binding, 15 min, higher = more signal, called active from +8 up or from −8 down
Sequence of Homeobox protein Hox-A13 (Mus musculus) (Q62424 whole entry, looked up): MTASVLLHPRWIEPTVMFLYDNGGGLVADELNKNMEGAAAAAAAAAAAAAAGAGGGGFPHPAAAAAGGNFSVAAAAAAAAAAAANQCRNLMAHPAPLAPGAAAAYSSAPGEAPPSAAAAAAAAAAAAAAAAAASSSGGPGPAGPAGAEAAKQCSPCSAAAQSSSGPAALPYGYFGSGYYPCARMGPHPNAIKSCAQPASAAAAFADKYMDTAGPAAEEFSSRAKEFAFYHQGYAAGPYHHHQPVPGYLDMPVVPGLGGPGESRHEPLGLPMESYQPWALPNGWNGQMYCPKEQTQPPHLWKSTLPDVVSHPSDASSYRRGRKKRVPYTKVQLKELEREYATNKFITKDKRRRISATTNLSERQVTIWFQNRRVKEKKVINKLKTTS

[4] = blockers of DNA damage checkpoint Chk1 activation – imaging, HeLa, hydroxyurea, phospho-Chk1 antibody, percent positive cells, primary screen (AID 1186); conditions: hydroxyurea-induced phospho-Chk1 immunofluorescence imaging, higher = more signal
[5] = blockers of DNA damage checkpoint Chk1 activation – imaging, HeLa, hydroxyurea, phospho-Chk1 nuclear intensity, primary screen (AID 1187); conditions: hydroxyurea-induced phospho-Chk1 immunofluorescence imaging, higher = more signal

SMILES	composite z-score [1]	composite z-score (XIP peptide (Xip251-270))	z-score [2]	z-score [3]	z-score [4]	z-score [5]
C=CC[C@H](O)c1ccc(O)c(F)c1	-0.51 (inactive)	0.0085	-0.418	-1.51 (inactive)	-0.316 (inactive)	-0.264 (inactive)
CC(C)c1ccc(NN2C(C(O)C(C)c3ccccc3)C=CC3C(=O)N(c4ccccc4)C(=O)C32)cc1 (configuration not stated)	2.17 (inactive)	0.77	-0.119	-2.2 (inactive)	0.545 (inactive)	0.739 (inactive)
CN1C(=O)C2C=CC(C(O)c3cccs3)N(N(c3ccccc3)c3ccccc3)C2C1=O (configuration not stated)	0.564 (inactive)	0.482	-0.0266	-4.42 (inactive)	0.557 (inactive)	-0.499 (inactive)
C=C(COC)C(=O)CC[C@H](OC(C)=O)c1ccc(CO)o1	-0.153 (inactive)	0.626	-0.689	-4.72 (inactive)	-0.707 (inactive)	-0.842 (inactive)
C=C1C(=O)C=C2CN(C(=O)c3ccccc3)[C@@](Cc3ccc(F)cc3)(C(=O)OC)[C@@H]12	0.741 (inactive)	0.459	-1.59	-4.76 (inactive)	-2.23 (inactive)	-3.76 (inactive)
CN1C(=O)C2C=CC(C(O)COCc3ccccc3)N(Nc3ccc([N+](=O)[O-])cc3[N+](=O)[O-])C2C1=O (configuration not stated)	0.649 (inactive)	0.544	0.391	-4.41 (inactive)	-0.589 (inactive)	-0.803 (inactive)
COC(=O)C(CC#Cc1ccc2c(c1)[C@]1(C(=O)N2)[C@H](C(N)=O)[C@H]2C(=O)O[C@H](c3ccccc3)[C@H](c3ccccc3)N2[C@@H]1c1ccccc1OCCO)C(=O)OC	0.898 (inactive)	0.817	-2.08	-1.12 (inactive)	-0.49 (inactive)	-0.137 (inactive)
CCCC[C@@H](O)C1=C(C)Cn2c(=O)n(-c3ccccc3)c(=O)n2[C@H]1CO	-0.387 (inactive)	0.0389	0.0686	-0.901 (inactive)	-0.522 (inactive)	-0.621 (inactive)
CCOC(=O)C1=CCC(c2ccncc2)N(S(=O)(=O)c2ccc(C)cc2)C1 (configuration not stated)	0.373 (inactive)	0.835	-0.886	-4.63 (inactive)	0.0325 (inactive)	0.104 (inactive)
C=CCNC(=O)[C@H]1[C@@H]2C(=O)O[C@@H](c3ccccc3)[C@@H](c3ccccc3)N2[C@@H](c2ccc(O)cc2)[C@]12C(=O)N(C(=O)OCCOC)c1ccc(C#Cc3ccc(OC)cc3)cc12	-0.184 (inactive)	0.625	-0.812	-1.16 (inactive)	0.0708 (inactive)	0.21 (inactive)
CCOC(=O)C1=C[C@@H](C(C)(C)C)N(S(=O)(=O)c2ccc(C)cc2)[C@H]1c1ccc(OC)cc1	0.58 (inactive)	0.582	-1.88	-0.488 (inactive)	0.15 (inactive)	0.503 (inactive)
CCCCC(=C=CC[C@H](O)c1cccc(OCCO)c1)C[C@H](O)c1cc(Cl)cc(Cl)c1O	0.878 (inactive)	0.592	-1.16	-4.28 (inactive)	-0.755 (inactive)	0.0773 (inactive)
CC[C@@H](O[Si](C#C[Si](C(C)C)(C(C)C)C(C)C)(C(C)C)C(C)C)c1cn([C@H](C)c2ccccc2)nn1	-0.645 (inactive)	-0.0862	-0.38	0.0519 (inactive)	0.0891 (inactive)	-0.469 (inactive)
COc1cc2c(cc1OC)CN(C(=O)[C@@H]1[C@H]3C(=O)O[C@H](c4ccccc4)[C@H](c4ccccc4)N3[C@H](c3ccc(O)cc3)[C@@]13C(=O)Nc1ccc(C#CC4=CCCCC4)cc13)CC2	0.715 (inactive)	0.535	-0.75	2.74 (inactive)	0.0655 (inactive)	0.407 (inactive)
CC1C2C(CCCO)=CC(C3C(=O)N(C)C(=O)C23)N1Cc1cccc(OC(F)(F)F)c1 (configuration not stated)	1.17 (inactive)	0.806	-1.7	-7.46 (inactive)	-0.324 (inactive)	-0.301 (inactive)
COc1cccc(C)c1NC(=O)O[C@H]1[C@H](OC(=O)Nc2ccccc2)[C@@H](OC(=O)Nc2ccccc2)[C@@H](OC)O[C@@H]1CO	1.3 (inactive)	0.912	-2.57	-4.95 (inactive)	-0.515 (inactive)	-0.515 (inactive)
O=C1O[C@H](c2ccccc2)[C@H](c2ccccc2)N2[C@H]1[C@@H](C(=O)O)[C@]1(C(=O)Nc3ccc(C#CC4(O)CCCCCC4)cc31)[C@H]2c1ccccc1OCCO	0.168 (inactive)	0.779	-0.21	-5.71 (inactive)	0.152 (inactive)	0.579 (inactive)
